The record followed here is PubChem BioAssay AID1626 (SRMLSC, 2009).

Each structure is given as a SMILES string. Out of some 220,000 compounds screened, about 2,000 (0.91%) were called active. Not shown: some 2% with an inconclusive outcome. Rule as the data show it: inconclusive = inhibition above about 80% without an active follow-up result; inactive = below that; test concentration not stated here. These entries were drawn from the full list. Results with a measured potency or affinity are listed apart.

The nature of the experiment: M. tuberculosis H37Rv growth inhibitors, H37Rv strain (AID 1626).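 Also: bacteria incubated seven days before Alamar blue readout; 0% = bacteria only wells and 100% = bacteria with antibiotic wells.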 The conditions noted are these: stronger effect = higher value, concentration not given here.
The term inhibition denotes the change of the read-out against control, counted positive when it falls. Consider `CCCCCCCCCCCCCCCC[n+]1cccc(C(=O)N(CC)CC)c1`, for which the inhibition was 5.29% (inactive).
`C=C(C)Cn1c(=O)c(NC(=O)c2ccccc2)c2n(c1=S)CCC2`: the inhibition is -3.38% (inactive).
As for `O=C(NCCCN1CCOCC1)c1cccnc1SCc1ccccc1Cl`, the figure is -2.04% (inactive).
The value for `CCN(CC)CCN(Cc1cc2ccc(C)c(C)c2[nH]c1=O)C(=S)NCc1ccco1` was -6.4% (inactive); that for `O=[N+]([O-])c1ccc(COc2ccc(-c3[nH]ncc3-c3ccccc3)c(O)c2)cc1` was 11.9% (inactive).
In the case of `COc1ccc(-c2cn[nH]c2-c2ccc(OCc3ccc([N+](=O)[O-])cc3)cc2O)cc1`, the inhibition was 9.69% (inactive).
As for `Cc1ccc(SCc2ccc(C(=O)N3CCCCC3)cc2)cc1`, the figure is 4.74% (inactive); as for `COC(=O)CCCCC1SCC(NC(=O)c2ccccc2)C1OC(C)=O` (stereo unspecified), -1.97% (inactive).
Take `COC(=O)/C(=C\Nc1ccc(OC)cc1)NC(=O)c1ccc(Cl)cc1Cl`: the inhibition was 46.4% (inactive).
Regarding `CCCOC(=O)c1ccc(NS(=O)(=O)c2cccs2)cc1`, the inhibition was 8.32% (inactive).
As for `CCN(CC)CCOC(=O)c1ccc(NC(=O)/C=C/c2cccs2)cc1`, the inhibition was -0.83% (inactive).
Regarding `O=C(/C=C/c1cccs1)Nc1ccncc1`, the inhibition is -3.31% (inactive).
Consider `NS(=O)(=O)c1ccc(NC(=O)/C=C/c2cccs2)cc1`, for which the inhibition is -2.49% (inactive).
As to `CC(=O)Nc1ccc(N(C(=O)c2ccco2)C(C(=O)NC2CCCC2)c2cccs2)cc1` (stereo unspecified), the inhibition was -12.6% (inactive).
Consider `O=C(O)c1cc([N+](=O)[O-])ccc1Nc1ccccc1`, for which the inhibition was 0.55% (inactive).
As to `CCOC(=O)C1=C(C)N(Cc2ccccc2)C(=O)NC1c1ccccc1OS(=O)(=O)c1ccccc1[N+](=O)[O-]` (stereo unspecified), the inhibition was 1.38% (inactive).
Take `CCNC(=O)CN(C1CCCCC1)S(C)(=O)=O`: the inhibition was -1.63% (inactive).
The value for `Cc1cc(N2CCN(C(=O)c3ccco3)CC2)n2ncnc2n1` was 0.62% (inactive); that for `O=C(Nc1ccc(Cl)c(Cl)c1)Oc1ccc(NC(=O)c2ccco2)cc1` was 61.8% (inactive).
For `CCc1ccc(C(C)NC(=O)Cc2ccc(F)cc2)cc1` (stereo unspecified), the inhibition was 9.96% (inactive).
On to `COCCCn1c(-c2ccccc2)nc2ccccc2c1=O`, for which the inhibition was 5.89% (inactive).
For the molecule `CCOC(=O)Cn1c(-c2ccccc2)nc2ccccc2c1=O`, the inhibition is 45.8% (inactive).
With `CCCNS(=O)(=O)c1ccc(OCC(=O)Nc2ccc3c(c2)OCO3)cc1`, the inhibition is -3.44% (inactive).
As to `CCCN(CC1CC1)C(=S)Nc1ccc(C(C)=O)cc1`, the inhibition was -2.45% (inactive).
Take `COc1ccc(-c2nn3c(C4CCCCC4)nnc3s2)cc1OC`: the inhibition is 4.71% (inactive).
The value for `COc1cc(-c2nn3c(C4CCCCC4)nnc3s2)cc(OC)c1OC` was 28.5% (inactive); that for `Cc1nnc(Sc2cc(C(=O)NCCCOC(C)C)c3ccccc3n2)s1` was 4.65% (inactive).
Regarding `CCN1C(=O)C2(C(C#N)=C(N)Oc3n[nH]c(COC)c32)c2ccccc21` (stereo unspecified), the inhibition was -1.31% (inactive).
Consider `Cc1cccc2cc(CNCc3ccccc3)c(Cl)nc12`, for which the inhibition is -2.86% (inactive).
In the case of `Cc1ccc(CNCc2ccccc2Cl)cc1`, the inhibition is 6.89% (inactive).
On to `Cc1cc(C)c(NC(=O)CSc2nc3ccc(NC(=O)CSc4nnnn4Cc4ccccc4)cc3s2)c(C)c1`, for which the inhibition was 8.59% (inactive).
As for `O=C(CCN1CCN(Cc2ccccc2)CC1)Nc1cccc(Cl)c1`, the figure is -5.85% (inactive); as for `Cc1cc(C)c2c(CN3CCN(Cc4ccc5c(c4)OCO5)CC3)cc(=O)oc2c1`, 23.5% (inactive); as for `Cc1ccc2c(CN3CCN(Cc4ccc5c(c4)OCO5)CC3)cc(=O)oc2c1C`, -3.12% (inactive).
The value for `CCOc1ccccc1NC(=O)CN1C(=O)CSC(C)C1=O` (stereo unspecified) was 2.75% (inactive); that for `CNC(=S)N1N=C(c2ccc(C)cc2)CC1c1ccc(OC)cc1` (stereo unspecified) was 3.11% (inactive).
Take `COC(=O)c1cn(C(=O)/C=C/c2ccc(OC)c(OC)c2)c2ccccc12`: the inhibition was 4.86% (inactive).
As for `c1ccc(Cn2c(CNc3nc4ccccc4n3CCN3CCCCC3)nc3ccccc32)cc1`, the figure is 16.8% (inactive).
Consider `CCOC(=O)c1ccc(NC(=S)NNC(=O)C2(C)CC2(Cl)Cl)cc1` (stereo unspecified), for which the inhibition is 1.27% (inactive).
On to `O=C1/C(=C/c2ccco2)SC(=S)N1c1cccnc1`, for which the inhibition is -3.57% (inactive).
Take `N=C1S/C(=C\c2ccco2)C(=O)N1c1ccc2c(c1)OCO2`: the inhibition is 3.8% (inactive).
On to `CN1C(=O)C(=Cc2ccc(-c3cccc(Cl)c3)o2)C(=O)N(C)C1=O`, for which the inhibition is 5.04% (inactive).
As to `O=C1OC(c2cccs2)=N/C1=C\c1ccc(-c2cccc(Cl)c2)o1`, the inhibition was 4.3% (inactive).
As for `O=S(=O)(c1cnc(Cl)c(Br)c1)N1CCN(c2ncccn2)CC1`, the figure is -10.8% (inactive); as for `Cc1ccc(C(NC(=O)c2ccccc2)C(Cl)(Cl)Cl)cc1` (stereo unspecified), 5.19% (inactive).
For the molecule `CC(=O)NC(O)C(=O)c1ccccc1` (stereo unspecified), the inhibition was 3.23% (inactive).
`O=Cc1cn(CC(=O)NCC2CCCO2)c2ccccc12` (stereo unspecified): the inhibition is 2.23% (inactive).
Take `Cc1occc1-c1nnc(SCC(=O)NC2CCCC2)n1-c1ccccc1`: the inhibition is 2.16% (inactive).
For `CNC(=O)CSc1ncnc2c1cnn2-c1ccccc1`, the inhibition is -3.44% (inactive).
Take `CC(C)(C)C(=O)CSc1ncnc2c1cnn2-c1ccccc1`: the inhibition is 9.82% (inactive).
Consider `NC(=O)CSc1ncnc2c1cnn2Cc1ccccc1`, for which the inhibition is -0.76% (inactive).
For `CCOC(=O)CC(=O)CSc1ncnc2c1cnn2-c1ccccc1`, the inhibition is -1.22% (inactive).
In the case of `CCN(CC)C(=O)CSc1ncnc2c1cnn2Cc1ccccc1`, the inhibition was -79.5% (inactive).
With `CCOC(=O)Cn1cnc2c(cnn2-c2ccc(Cl)cc2)c1=O`, the inhibition is -3.87% (inactive).
As for `CC(=O)CSc1ncnc2c1cnn2-c1ccccc1`, the inhibition is -1.25% (inactive).
For `CCOC(=O)CNC(=O)CSc1ncnc2c1cnn2-c1ccc(Cl)cc1`, the inhibition is 14.2% (inactive).
For the molecule `COc1ccc(Cc2nnc(SCC(=O)N3CCCCC3)o2)cc1`, the inhibition is 3.26% (inactive).
On to `O=C1N(Cc2cccnc2)C[C@@H]2C[C@@H](c3cccc(C(F)(F)F)c3)N3CCC[C@@]123`, for which the inhibition was 2.57% (inactive).
On to `CCCCOc1nc2ccccc2nc1C(C#N)S(=O)(=O)c1ccccc1` (stereo unspecified), for which the inhibition was -4.72% (inactive).
Consider `CN(c1ccc(OCC(=O)OCC(=O)NCc2ccco2)cc1)S(=O)(=O)c1ccc2ccccc2c1`, for which the inhibition is -0.25% (inactive).
As for `COc1ccccc1C(=O)C1CCCN(C(=O)c2snnc2C)C1` (stereo unspecified), the inhibition was -0.23% (inactive).
